Bioassay records as filed in PubChem.
IMPase Li inh – IMPase inhibition in cells with lithium potentiation; CHO-M1 cells, IP1 TR-FRET (IP-One), carbachol + lithium; Potency, µM (series often up to 59.4 µM), without a hit: at the top dose activity, negative = IMPase inhibition, usual class: inhibitors; 210,000 tested, 0.35% active; AID 1457;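 also: IP1 builds up when IMPase is blocked and the TR-FRET signal falls; potency is read from the fitted curve at half-maximal effect; plate controls were basal vehicle for no effect and high inhibitor control for full effect; nearly all actives have a fitted effect of over 50% in size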
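Readout is a homogeneous TR-FRET IP1 immunoassay (Ex 320, Em 665 and 620), where raised cytosolic IP1 lowers signal. Cells were CHO-M1 treated 30 min at 37C with test compounds plus a little lithium; AC50 values came from Hill-equation fitting.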
12-hLO inh – 12-hLO (ALOX12) enzyme inhibition; Potency, µM (series often up to 57.1 µM), inactives show at the highest dose activity change, negative = inhibition, usual class: inhibitors; 150,000 tested, 0.12% active; P18054; AID 1452; purified 12-hLO, xylenol orange hydroperoxide absorbance; also: potency is read from the fitted curve at half-maximal effect; nearly all actives have a fitted effect of over 55% in size
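Hydroperoxide formation by human 12-lipoxygenase from 40 uM arachidonic acid was followed colorimetrically via ferric-xylenol orange complex, using the 573/405 nm absorbance ratio. Enzyme concentration was 150 nM, with 30 min reaction at room temperature.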
PNC inhibitor – blocks assembly of the perinucleolar compartment | PC3M PTB-GFP, PNC prevalence imaging, 16 h; active compounds read low | activity change (PNC), negative = inhibition, % at 10 µM | 140,000 tested, 3.1% active | AID 2417;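 active = readout at or below -70, meaning at least 70% loss of cells showing the perinucleolar compartment, a nuclear body marking cancer cells; inconclusive = readout between -30 and a set limit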;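 also: plate controls were DMSO wells for no effect and camptothecin positive control wells for full effect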
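Compounds are pinned in duplicate onto adhered PC3M cells stably expressing GFP-tagged PTB and incubated 16 h at 37 C. Cells are then fixed, nuclei stained with Hoechst, and PNC-positive cells counted.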
IMPase inh – membrane-permeable compound that blocks inositol monophosphatase | P97697 | CHO-M1 cells, IP1 accumulation, HTRF TR-FRET ratio | inhibition (IP1 accumulation), % at 46.1 µM | 120,000 tested, under 10 active; active = well fitted curve in the direction sought with a large enough effect in the signal ratio, not every such curve was filed as active; inconclusive = small, poorly fitted or top-dose-only effect, or a change in a side signal; inactive = no such curve, though single readings can be large or run the other way; the % refers to the signal ratio;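 also: cells stimulated with carbachol in lithium chloride buffer; plate controls were DMSO basal wells for no effect and reference inhibitor wells for full effect; higher means more IMPase inhibition seen as more IP1 and lower FRET ratio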
Target sequence (P97697 whole entry, looked up): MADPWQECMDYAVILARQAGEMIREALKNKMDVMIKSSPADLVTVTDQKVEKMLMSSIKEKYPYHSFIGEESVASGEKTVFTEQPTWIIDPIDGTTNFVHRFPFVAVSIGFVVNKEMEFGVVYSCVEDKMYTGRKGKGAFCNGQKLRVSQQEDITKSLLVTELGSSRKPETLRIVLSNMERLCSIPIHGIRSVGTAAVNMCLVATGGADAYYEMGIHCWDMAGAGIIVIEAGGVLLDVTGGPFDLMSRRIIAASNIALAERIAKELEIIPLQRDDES
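Seeded CHO-M1 cells were dosed with compound at up to 46 uM, stimulated with carbachol for 30 min, then lysed in IP-One detection reagents. Higher IP1 lowers the TR-FRET signal.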
Starred values were filed as active, the others as inactive; ? = inconclusive; · = no result shown; [ ] = dose if it differs, or a comment. This excerpt belongs to a sample that is enriched for hits. Unless noted, calls follow the shape of the dose curve; as a rule, active = well fitted curve in the direction sought with a large enough effect; inconclusive = small, poorly fitted or top-dose-only effect, or another doubt; inactive = no such curve, though single readings can be large; an effect the other way counts as inactive or inconclusive. Unless noted, % is scaled to controls: 0 for no effect and ±100 for the full control effect.

SMILES	IMPase Li inh	12-hLO inh	PNC inhibitor	IMPase inh
CCOc1cc(-c2cc(-c3ccc(N)cc3)nc(N)c2C#N)ccc1O	-28.1%[38.3 µM]	-9.9%	65.8	-24.2
CC(C)C(=O)NC(c1ccco1)c1ccc2cccnc2c1O (stereo unspecified)	5.9%[38.3 µM]	10µM*	-25.2	5.9
Cc1ccc(C)c(OCCn2cc(/C=C(\C#N)C(=O)NCc3ccco3)c3ccccc32)c1	11.2%	0.1%	-85.6*	·
Cc1ccccc1NC(=O)CC1(c2ccc(N(C)C)cc2)C(=O)c2ccccc2C1=O	9.7%[38.3 µM]	-1.3%	-90.2*	-0.2
COC(=O)c1cc(=O)n(CCc2ccccc2)c(=Nc2ccc(F)cc2)s1	39.7%[38.3 µM]	-8.8%	-82.8*	16.3
CC(C)OC(=O)Cn1nnc2c(cnn2-c2ccccc2)c1=O	7.4%	-1.9%	-100.0*	11.9
O=c1[nH]c2ccc(S(=O)(=O)N3CCCCC3)cc2[nH]c1=O	-12.4%	-5.0%	-5.1	·
O=S(=O)(C/C(=C/CO)S(=O)(=O)c1ccccc1)c1ccccc1	26.2%[38.3 µM]	-0.7%	-94.8*	9.5
Cc1ccccc1NC(=O)C(=O)N/N=C/c1cccc(Br)c1	-7.1%	4.1%	-113.8*	·
CN(C)c1nc(NS(=O)(=O)c2ccc(Cl)cc2)nc(N(C)C)n1	3.1%[38.3 µM]	-0.8%	-120.5*	-1.3
O=C(Nc1nnc(CSCc2ccc(F)cc2)s1)c1ccc([N+](=O)[O-])cc1	-3.6%	1.4%	-96.1*	·
COc1cc(-c2nnc(SCC3(c4ccc(Br)cc4)OCCO3)o2)cc(OC)c1OC	15.6%[38.3 µM]	-11.9%	?	9.4
O=c1[nH]c(SCc2ccccc2Cl)nc2c1CCC2	11.3%[38.3 µM]	-5.4%	-100.9*	3.7
Cc1ccc(SCC2(O)CCN(S(=O)(=O)c3ccc(Cl)cc3)CC2)cc1	13.1%	-21.0%	-100.0*	-8.7
Cc1ccc(-c2cc(C(F)F)n3ncc(C(=O)N4CCCc5ccccc54)c3n2)cc1	18.9%	5.8%	-100.0*	9.8
COc1ccc(OCCC(=O)OCC(=O)NCc2ccccc2)cc1	1.1%	3.0%	76.2	-5.1
Cc1ccc(C(=O)c2cc([N+](=O)[O-])ccc2N2CCOCC2)cc1	5.1%	1.3%	-95.6*	·
CCCC(=O)Nc1ccc(Oc2ccc(NC(=O)CCC)cc2)cc1	-5.2%	1.1%	-100.0*	-0.4
O=C(O)c1ccc(/C=N/NC(=O)c2cc(-c3cccs3)nc3ccccc23)cc1	-1.8%	-1.0%	-106.7*	·
CC(C)CC1C(C#N)=C(N)Oc2n[nH]c(-c3ccccc3)c21 (stereo unspecified)	4.1%	-8.6%	-100.0*	4.7
CCC1=C2CC[C@H]3C(=O)N(c4ccccc4)C(=O)[C@H]3[C@H]2[C@@]2(Cc3ccccc3)C(=O)N(CC(=O)OC)C(=O)N2C1=O	-8.4%	0.4%	·	·
Cc1nn(CCC#N)c(NC(=O)c2ccccc2)c1P(=O)(Nc1ccc(Br)cc1)N1CCOCC1 (stereo unspecified)	-13.5%	·	·	·
CCC(NC(=O)Nn1cnnc1)(C(F)(F)F)C(F)(F)F	4.5%	0.7%	-100.0*	16.7
CC(C)c1ccc(S(=O)(=O)c2cc3cc(Br)ccc3oc2=O)cc1	14.1µM*	4.5%	58.3	5.4
Cc1sc2nc3n(c(=O)c2c1C)NC(=O)CC3	1.2%	-4.4%	-100.0*	-1.7
SMILES	IMPase Li inh	12-hLO inh	PNC inhibitor	IMPase inh
O=C(COc1ccc(/C=N/NC(=O)c2cc3ccccc3o2)cc1Cl)Nc1ccccc1	2.4%	-0.8%	-119.2*	-4.4
COc1ccc(C(=O)c2cc([N+](=O)[O-])ccc2N2CCOCC2)cc1	2.9%	-4.5%	-83.6*	·
CC(=O)N1CCC(=NNS(=O)(=O)c2cccc([N+](=O)[O-])c2)CC1	15.5%[38.3 µM]	-6.9%	-2.4	-10.0
COc1cccc(/C=N/Nc2ncnc(Cl)c2N)c1O	7.3%	-2.2%	?	·
CCOC(=O)C1(C)Oc2ccc(S(=O)(=O)CC)cc2NC1=O (stereo unspecified)	-2.4%	·	·	·
CCCNC(=O)c1ccc(N(Cc2ccccc2)S(C)(=O)=O)cc1	1.6%[38.3 µM]	2.1%	-111.7*	-2.5
CCCc1nnc(NC(=O)c2c(O)c3c([nH]c2=O)CCCC3)s1	-11.7%[38.3 µM]	0.3%	-113.7*	-1.8
Cc1cccc(C)c1Nc1nnc(SCc2nc3ccccc3c(=O)[nH]2)s1	0.4%	-4.7%	-118.2*	·
COCCn1c(=NC(=O)CSCC(=O)Nc2cc(C)on2)sc2cc(C(=O)OC)ccc21	-4.0%	2.2%	-113.4*	·
COc1cccc(C(=O)Nc2cccc(C(=O)N3CCOCC3)c2)c1	16.2%[38.3 µM]	0.8%	0.5	0.6
Cc1ccc(-c2ccc(C(=O)O)c(C)n2)cc1	2.8%	0.0%	-17.2	·
O=Nc1ccc(NO)cc1	32.1%	-5.8%	·	·
O=C1C[C@H]2OCC=C3CN4CC[C@@]5(C(=O)O)[C@H](N1)C2[C@H]3C[C@H]45 (stereo partly specified)	1.9%	·	·	·
COc1ccc(NC(=O)CN2CCC3(O)CCCCC3C2c2ccccc2OC)cc1 (stereo unspecified)	-6.3%[38.3 µM]	-5.8%	15.5	?
CC1CCc2sc(C(=O)OCC(=O)NCc3ccccc3)cc2C1 (stereo unspecified)	·	-1.1%	-94.4*	-0.6
C[C@H](NC(=O)c1ccc(Cl)c(Cl)c1)c1ccc(-c2ccccc2)cc1	11.4%	-1.4%[11.4 µM]	·	·
CCCOc1ccc(/C(O)=C2\C(=O)C(=O)N(CCCOC)C23C(=O)N(C)c2ccccc23)cc1 (stereo unspecified)	10µM*	11.8%	-106.2*	?
C[C@]12C[C@@](C)(C=C1/C=C/c1ccc(C(F)(F)F)cc1)C(=O)C[C@H]2c1ccc(C(F)(F)F)cc1	0.4%	-5.0%	·	·
O=C(c1cccc(F)c1)N1CCC2(CCCN(c3ccccc3)C2)CC1	11.1%	-9.7%	·	·
CCOc1ccc(C(=O)c2cc([N+](=O)[O-])ccc2N2CCOCC2)cc1	3.8%	-1.5%	?	·
COc1cc(/C=N/NC(=O)CCN2CCN(c3ccccc3)CC2)cc(OC)c1OC	2.0%	-2.7%	-86.3*	·
Cc1ccc(-c2cc(=O)c3ccccc3[nH]2)cc1	9.1%	-3.2%[0.00818 µM]	27.2	·
COc1ccc(/C=C(\C#N)C(=O)OCC(=O)Nc2c(C)cccc2C)cc1	0.6%	1.6%	-81.3*	·
O=C(CN1C(=O)CCC1=O)c1ccc(-c2ccccc2)cc1	-9.8%	-2.6%	-81.6*	·
Nc1ccc(S(=O)(=O)NCCS(=O)(=O)O)cc1	2.6%	0.4%[11.4 µM]	·	·
SMILES	IMPase Li inh	12-hLO inh	PNC inhibitor	IMPase inh
COC(=O)c1ccccc1NC(=O)/C=C/C(=O)O	-10.2%	-0.6%	-83.5*	·
Cc1cc(Nc2cccc(Cl)c2)nc(NCc2ccccc2)n1	3.5%	-10.2%	-94.1*	·
Cc1ccc(S(=O)(=O)NC(C(=O)Oc2ccc3c(C)c(Cl)c(=O)oc3c2)c2ccccc2)cc1 (stereo unspecified)	-3.9%	-2.8%	-110.8*	-16.4
CCOC(=O)c1ccc(-n2c(C)nc3c(cnn3-c3ccccc3Cl)c2=O)cc1	5.5%[38.3 µM]	-5.8%	-113.4*	2.0
COCCn1c(SCC(=O)Nc2cc(C)on2)nnc1-c1ccco1	12.7%[38.3 µM]	-0.8%	-23.3	-8.9
COc1ccc(OCC(=O)N2N=C(C(F)F)CC2(O)C(F)F)cc1 (stereo unspecified)	4.1%	-2.4%	-28.0	·
CC(=O)c1c(C)[nH]c(C(=O)OCC(=O)Nc2ccc([N+](=O)[O-])cc2Cl)c1C	-2.1%	1.3%	-22.3	·
CCCc1cc(=O)n2[nH]c(-c3ccccc3)cc2n1	-1.6%	6.5%	-100.0*	-1.2
Cc1cc(Cl)ccc1NC(=O)CCC(=O)O	-2.9%	-0.3%	-83.5*	·
CCNC(=S)N/N=C/c1c(Cl)cccc1Cl	6.2%	-6.4%	-10.3	·
CN(C)S(=O)(=O)c1ccc2nnn(O)c2c1	-4.8%	·	·	·
